# Measurements from PMC7826789 (International Journal of Molecular Sciences, 2021).
# What was measured:
# [1] = test system: PRKD1
# [2] = test system: PRKX
# [3] = test system: PTK2B
# [4] = test system: PRKD2
# [5] = test system: PRKCH
# [6] = test system: PRKD3
# [7] = test system: PRKCD
# [8] = test system: PRKCE
# [9] = test system: PRKCQ
# [10] = test system: PRKAA1
smiles,measurement,setting,value
Cc1cccc(-c2cc(Nc3ccncc3)c3ccccc3n2)n1 [GSK223675],Kinases covered,[1],PRKD1
CNc1nc(-c2ccc3c(N)n[nH]c3c2)cc(N2C[C@@H](C(=O)Nc3ccccc3)CC[C@H]2C)n1 [GSK2298859],Kinases covered,[2],PRKX
COc1cc(N2CCN(C(C)C)CC2)ccc1Nc1nc(Nc2ccc(F)cc2C(=O)NC[C@@H](O)CO)c2cc[nH]c2n1 [GSK1392956A],Kinases covered,[3],PTK2B
COc1ccc2nc(-c3cccc(C)n3)nc(Nc3ccncc3)c2c1 [GSK204919],Kinases covered,[1],PRKD1
same,Kinases covered,[4],PRKD2
CCn1c(-c2nonc2N)nc2c(C#CC(C)(C)O)nc(OCCNC)cc21.Cl [GSK949675],Kinases covered,[5],PRKCH
Cc1cccc(-c2nc(Nc3ccncc3)c3ccccc3n2)n1 [GW855857],Kinases covered,[1],PRKD1
same,Kinases covered,[4],PRKD2
same,Kinases covered,[6],PRKD3
NCC1CCC(CNc2nc(NCc3ccccc3OC(F)(F)F)ncc2[N+](=O)[O-])CC1 (centres unmarked) [BIRZ0518XX],Kinases covered,[7],PRKCD
same,Kinases covered,[8],PRKCE
same,Kinases covered,[9],PRKCQ
C[C@@H]1CCNC(=O)c2cc3ccc(C(=O)Nc4nc5ccccc5n4CCCN(C)C)cc3n21 [BI00645435],Kinases covered,[1],PRKD1
COc1cc(Nc2cnc(C#N)c(O[C@H](C)CN(C)C)n2)ncc1-c1cnn(C)c1 [CCT244747],Kinases covered,[10],PRKAA1
